Laboratory results published in the supplement of paper PMC8728848.
This is one part of a sample in which the strongest signals are shown more often than they occur.

Columns and labels:
Experiment in all cases: glycan array binding signal (z-score within array); higher = stronger binding
Details in all cases: glycan notation: IUPAC condensed, linker removed
[1] = target: Fuc(a1-2)Gal(b1-3)GalNAc(b1-3)Gal
Procedure, shortened: (§1)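 From the Consortium for Functional Glycomics database, 3228 arrays were curated, keeping only those whose protein sequence was available. Binding is given as a within-array Z-score averaged across arrays sharing a protein sequence and across linkers. Negative Z-scores can be read as non-binding.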

[2] = target: Fuc(a1-2)Gal(b1-3)GlcNAc
Procedure, shortened: as §1

[3] = target: Fuc(a1-2)Gal(b1-3)GlcNAc(b1-3)[Gal(b1-4)GlcNAc(b1-6)]Gal(b1-4)Glc
Procedure, shortened: as §1

[4] = target: Fuc(a1-2)Gal(b1-4)GlcNAc(b1-3)Gal(b1-4)GlcNAc(b1-3)Gal(b1-4)GlcNAc
Procedure, shortened: as §1

[5] = target: Fuc(a1-2)Gal(b1-4)[Fuc(a1-3)]GlcNAc
Procedure, shortened: as §1

[6] = target: Fuc(a1-2)Gal(b1-4)[Fuc(a1-3)]GlcNAc(b1-2)[Fuc(a1-2)Gal(b1-4)[Fuc(a1-3)]GlcNAc(b1-4)]Man(a1-3)[Fuc(a1-2)Gal(b1-4)[Fuc(a1-3)]GlcNAc(b1-2)Man(a1-6)]Man(b1-4)GlcNAc(b1-4)GlcNAc
Procedure, shortened: as §1

[7] = target: Fuc(a1-2)[Gal(a1-3)]Gal(b1-3)GlcNAc
Procedure, shortened: as §1

[8] = target: Fuc(a1-2)[Gal(a1-3)]Gal(b1-4)GlcNAc(b1-2)Man
Procedure, shortened: as §1

[9] = target: Fuc(a1-2)[Gal(a1-3)]Gal(b1-4)GlcNAc(b1-6)GalNAc
Procedure, shortened: as §1

[10] = target: Fuc(a1-2)[GalNAc(a1-3)]Gal(b1-4)GlcNAc(b1-2)Man(a1-3)[Fuc(a1-2)[GalNAc(a1-3)]Gal(b1-4)GlcNAc(b1-2)Man(a1-6)]Man(b1-4)GlcNAc(b1-4)GlcNAc
Procedure, shortened: as §1

[11] = target: Fuc(a1-2)[GalNAc(a1-3)]Gal(b1-4)GlcNAc(b1-6)GalNAc
Procedure, shortened: as §1

[12] = target: Fuc(a1-2)[GalNAc(a1-3)]Gal(b1-4)[Fuc(a1-3)]GlcNAc(b1-3)GalNAc
Procedure, shortened: as §1

[13] = target: Fuc(a1-3)[Gal(b1-4)]GlcNAc(b1-3)Gal(b1-3)[Fuc(a1-4)]GlcNAc
Procedure, shortened: as §1

[14] = target: Fuc(a1-3)[Gal(b1-4)]GlcNAc(b1-3)Gal(b1-4)[Fuc(a1-3)]GlcNAc
Procedure, shortened: as §1

[15] = target: Fuc(a1-3)[Gal(b1-4)]GlcNAc(b1-3)Gal(b1-4)[Fuc(a1-3)]GlcNAc(b1-3)Gal(b1-4)[Fuc(a1-3)]GlcNAc
Procedure, shortened: as §1

[16] = target: Fuc(a1-3)[GalNAc(b1-4)]GlcNAc
Procedure, shortened: as §1

[17] = target: Gal(a1-3)Gal(b1-3)[Fuc(a1-4)]GlcNAc(b1-2)Man(a1-3)[Gal(a1-3)Gal(b1-3)[Fuc(a1-4)]GlcNAc(b1-2)Man(a1-6)]Man(b1-4)GlcNAc(b1-4)GlcNAc
Procedure, shortened: as §1

[18] = target: Gal(a1-3)Gal(b1-4)GlcNAc(b1-6)GalNAc
Procedure, shortened: as §1

[19] = target: Gal(a1-3)GalNAc
Procedure, shortened: as §1

[20] = target: Gal(a1-3)[Gal(a1-4)]Gal(b1-4)GlcNAc
Procedure, shortened: as §1

[21] = target: Gal(a1-4)Gal(b1-4)Glc
Procedure, shortened: as §1

[22] = target: Gal(b1-3)GalNAc(b1-4)Gal(b1-4)Glc
Procedure, shortened: as §1

[23] = target: Gal(b1-3)GlcNAc(b1-2)Man(a1-3)[Gal(b1-3)GlcNAc(b1-2)Man(a1-6)]Man(b1-4)GlcNAc(b1-4)GlcNAc
Procedure, shortened: as §1

[24] = target: Gal(b1-3)GlcNAc(b1-6)[Gal(b1-3)]GalNAc
Procedure, shortened: as §1

[25] = target: Gal(b1-3)GlcNAc6S
Procedure, shortened: as §1

[26] = target: Gal(b1-3)[Fuc(a1-4)]GlcNAc(b1-2)Man(a1-3)[Gal(b1-3)[Fuc(a1-4)]GlcNAc(b1-2)Man(a1-6)]Man(b1-4)GlcNAc(b1-4)[Fuc(a1-6)]GlcNAc
Procedure, shortened: as §1

[27] = target: Gal(b1-3)[GlcNAc(b1-6)]GalNAc
Procedure, shortened: as §1

[28] = target: Gal(b1-4)GalNAc(a1-3)[Fuc(a1-2)]Gal(b1-4)GlcNAc
Procedure, shortened: as §1

B1: AT5G01260(PC)(40) (Arabidopsis thaliana), Q9LFB0 (protein)
chain: MIGIGRTLTSSSPSKIILEDLPPGIYRYGTEIFTSVPRKTFHHIKFLRLDSAQSSRILKPVPLRSSSIKDSQVNVEDEEIEASNKTVRVRFQLRKECVFGEHFFIVGDDPVFGGLWDPETALPLNWSDGNVWTVDLDLPVGRLVEFKLLLKAQTGEILWQPGPNRALETWETNKTIRICEDWDNADLQMMIEEDFVPYTNISSIGSEDEDEVLGSVQQNSSVVAVENAGYVSDESAQNSSFSIQSEKTMEPSNGALTAREVIKEAMFTEEESPVLVPGLIPLSDLDNEQVEVINEGKAETFPEVDKKQEPKAERNKKAKVKAISLFEKSEQEAVKSVEQRQYNAVEEEQQRLETEPLGTPDVLFENDIQWGRRTLYKLLSNFRLF
glycan array binding signal (z-score) [1]: -0.3 | glycan array binding signal (z-score) [2]: -0.85 | glycan array binding signal (z-score) [3]: -0.343 | glycan array binding signal (z-score) [4]: -0.994 | glycan array binding signal (z-score) [5]: -0.291 | glycan array binding signal (z-score) [6]: 0.175 | glycan array binding signal (z-score) [7]: 0.172 | glycan array binding signal (z-score) [8]: -0.675 | glycan array binding signal (z-score) [9]: -0.256 | glycan array binding signal (z-score) [10]: -0.648 | glycan array binding signal (z-score) [11]: -0.387 | glycan array binding signal (z-score) [12]: 7.04 | glycan array binding signal (z-score) [13]: 0.431 | glycan array binding signal (z-score) [14]: -0.975 | glycan array binding signal (z-score) [15]: 1.89 | glycan array binding signal (z-score) [16]: 1.78 | glycan array binding signal (z-score) [17]: 0.054 | glycan array binding signal (z-score) [18]: -0.159 | glycan array binding signal (z-score) [19]: 2.32 | glycan array binding signal (z-score) [20]: 9.44 | glycan array binding signal (z-score) [21]: 1.85 | glycan array binding signal (z-score) [22]: 2.16 | glycan array binding signal (z-score) [23]: 0.891 | glycan array binding signal (z-score) [24]: -0.659 | glycan array binding signal (z-score) [25]: 0.146 | glycan array binding signal (z-score) [26]: 0.147 | glycan array binding signal (z-score) [27]: 0.411 | glycan array binding signal (z-score) [28]: -0.618
